This is an account of results in PubChem BioAssay (EPA / NIEHS).

Records with an inconclusive call do not appear. Where a structure was tested more than once in an assay, its records may differ in their call. Active and inactive are the calls of the source. The calls were made as follows, unless noted: active = hit-call score of the fitted dose curve at least 0.9, where 1 is the maximum; inactive = score below 0.9.

Assay [1] in a line: ATG_NFI_CIS: Attagene CIS-FACTORIAL HepG2 Assay for human Nuclear Factor I (NFI) (AID 2282989). To be noted: HepG2 cis-regulatory reporter, NFI response element transcription; actives raise or lower the signal. The gist of the method:
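Transfected HepG2 liver cells, exposed 24 h, supplied total RNA for oligo(dT) reverse transcription and reporter-specific PCR. Labelled, HpaI-cut fragments were sized by capillary electrophoresis; DMSO set the baseline for bidirectional fitting.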

For assay [2], the target named is Myc proto-oncogene protein (Homo sapiens) (UniProt P01106). The assay can be described thus: ATG_Myc_CIS: Attagene CIS-FACTORIAL HepG2 Assay for human Myelocytomatosis (Myc) Proto-Oncogene Transcription Factor (AID 2282990). The following applies: HepG2, Attagene cis-reporter transcription factor activity; actives raise or lower the signal. The gist of the method:
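DMSO-normalised, bidirectionally fitted reporter mRNA signal. HepG2 cells transfected with cis reporter constructs, treated 24 h; transcripts detected by RT-PCR, 6-FAM primer extension and CE.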

A short description of assay [3]: ATG_NRF2_ARE_CIS: Attagene CIS-FACTORIAL HepG2 Assay for human Nuclear Factor Erythroid 2 Related Factor 2 (NFR2) response to Antioxidant Response Elements (ARE) (AID 2282992).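 As to AC50: reporter mRNA level measured by RT-PCR and capillary electrophoresis fluorescence.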 The following applies: HepG2 Attagene ARE/NRF2 reporter, transcription factor activity; actives raise or lower the signal. A digest of the protocol:
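Cis-factorial assay: transfected HepG2 reporter library, 24 h dosing, mRNA readout via RT-PCR/CE; DMSO-referenced bidirectional analysis.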

Assay [4] can be described thus: ATG_Oct_MLP_CIS: Attagene CIS-FACTORIAL HepG2 Assay for human Octamer-Binding Transcription Factor (Oct) (AID 2282993). The following applies: HepG2 Attagene cis-factorial Oct reporter, mRNA; actives raise or lower the signal. A digest of the protocol: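 Using HepG2 cells bearing transfected cis-reporter constructs, mRNA induction was read after 24 h by fluorescent RT-PCR and capillary electrophoresis, with DMSO defining baseline for gain- or loss-of-signal fits.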

For assay [5], the target named is Cellular tumor antigen p53 (Homo sapiens) (UniProt P04637). The assay can be described thus: ATG_p53_CIS: Attagene CIS-FACTORIAL HepG2 Assay for human p53 Transcription Factor (AID 2282994). The following applies: HepG2 p53 cis-element reporter, Attagene mRNA; actives raise or lower the signal. The gist of the method:
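Using HepG2 hepatoma cells carrying cis-acting multiplexed reporters, mRNA induction is detected after a 24 h exposure. Gain- and loss-of-signal responses are fitted relative to DMSO-treated cells.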

A short description of assay [6]: BSK_3C_TissueFactor: BioMAP Diversity Plus: 3C Assay for Tissue Factor Biomarker Activity (AID 2282997). To be noted: BioMAP 3C HUVEC, tissue factor biomarker readout; actives raise or lower the signal. The gist of the method: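 Human vascular primary cells (umbilical vein endothelium) received test chemical; Tissue Factor was determined by ELISA at 24 h, and both gain and loss of signal versus DMSO were fitted.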

The nature of assay [7]: BSK_3C_uPAR: BioMAP Diversity Plus: 3C Assay for Urokinase-type plasminogen activator receptor (uPAR) Biomarker Activity (AID 2282998). The following applies: BioMAP 3C HUVEC, uPAR biomarker ELISA; actives raise or lower the signal. A digest of the protocol:
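In this endothelial cell-based assay, human umbilical vein primary cells were treated with chemicals and harvested at 24 h. uPAR was quantified using ELISA, with gains or losses fitted relative to DMSO controls.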
A general note: An ELISA detects its analyte on a solid surface through an enzyme-linked reagent.

The nature of assay [8]: BSK_4H_Eotaxin3: BioMAP Diversity Plus: 4H Assay for Eotaxin 3 Biomarker Activity (AID 2283000).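 As to outcome: CCL26 protein level quantified by ELISA in parallel with SRB cytotoxicity check.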 To be noted: primary human endothelial cells (HUVEC); actives raise or lower the signal. A digest of the protocol: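 Readout is Eotaxin-3 (CCL26) level by ELISA in primary human umbilical vein endothelial cells harvested 24 h after chemical exposure; activity fitted in both directions against DMSO control.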

The target in assay [9] is human Peroxisome Proliferator-activated Receptor alpha (PPARa), PPARA (gene 5465) (UniProt Q07869). The assay can be described thus: ATG_PPARa_TRANS: Attagene TRANS-FACTORIAL HepG2 Assay for human Peroxisome Proliferator-activated Receptor alpha (PPARa) (AID 2283001; active = hit-call score of the fitted dose curve at least 0.9, where 1 is the maximum). The gist of the method: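 Gain-of-signal endpoint: reporter mRNA induction relative to DMSO, detected by fluorescent RT-PCR and capillary electrophoresis. HepG2 cells transiently carried GAL4-UAS-driven reporter units plus NR-Gal4 fusion; exposure lasted 24 h.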
human Peroxisome Proliferator-activated Receptor alpha (PPARa), PPARA (gene 5465), sequence (Q07869 whole entry, looked up, the tested form may be a part): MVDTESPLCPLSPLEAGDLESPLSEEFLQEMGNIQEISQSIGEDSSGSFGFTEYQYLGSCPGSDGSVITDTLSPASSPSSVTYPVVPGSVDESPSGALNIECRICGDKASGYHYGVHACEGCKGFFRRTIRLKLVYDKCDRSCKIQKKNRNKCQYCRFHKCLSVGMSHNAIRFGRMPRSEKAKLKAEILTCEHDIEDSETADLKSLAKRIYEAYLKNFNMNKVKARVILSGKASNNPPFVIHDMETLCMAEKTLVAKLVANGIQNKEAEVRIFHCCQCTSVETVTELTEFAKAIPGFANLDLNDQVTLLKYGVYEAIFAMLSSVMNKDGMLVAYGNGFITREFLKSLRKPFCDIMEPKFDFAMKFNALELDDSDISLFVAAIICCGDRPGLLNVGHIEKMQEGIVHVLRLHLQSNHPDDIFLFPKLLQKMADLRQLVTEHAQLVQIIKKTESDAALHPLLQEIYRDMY

In assay [10] the target is human Peroxisome Proliferator-activated Receptor delta (PPARd), PPARD (gene 5467) (UniProt Q03181). The assay is described as follows: ATG_PPARd_TRANS: Attagene TRANS-FACTORIAL HepG2 Assay for human Peroxisome Proliferator-activated Receptor delta (PPARd) (AID 2283002; active = hit-call score of the fitted dose curve at least 0.9, where 1 is the maximum). A digest of the protocol: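 Measured quantity: GAL4-UAS reporter transcript induction in HepG2 after 24 h chemical dosing, with NR-Gal4 chimeras supplied by transient transfection. Detection by RT-PCR and capillary electrophoresis; upward fit against DMSO.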
human Peroxisome Proliferator-activated Receptor delta (PPARd), PPARD (gene 5467), sequence (Q03181 whole entry, looked up, the tested form may be a part): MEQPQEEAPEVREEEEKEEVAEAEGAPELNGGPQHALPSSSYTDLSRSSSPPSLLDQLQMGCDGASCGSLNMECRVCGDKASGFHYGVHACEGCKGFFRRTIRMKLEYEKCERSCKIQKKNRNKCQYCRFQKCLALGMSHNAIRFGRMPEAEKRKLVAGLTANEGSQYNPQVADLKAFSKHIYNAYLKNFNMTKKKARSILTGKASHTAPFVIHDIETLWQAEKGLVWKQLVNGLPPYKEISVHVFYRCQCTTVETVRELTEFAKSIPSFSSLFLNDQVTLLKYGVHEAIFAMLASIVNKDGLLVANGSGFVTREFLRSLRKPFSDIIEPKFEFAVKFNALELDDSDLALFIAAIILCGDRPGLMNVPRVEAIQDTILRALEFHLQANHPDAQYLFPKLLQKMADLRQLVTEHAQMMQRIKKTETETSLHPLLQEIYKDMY

Read-out in assay [11]: Intercellular Adhesion Molecule 1 (ICAM1), ICAM1 (gene 3383)
The assay can be described thus: BSK_3C_ICAM1: BioMAP Diversity Plus: 3C Assay for Intercellular Adhesion Molecule 1 (ICAM1) Biomarker Activity (AID 2283003). The following applies: primary human endothelial cells (HUVEC); actives raise or lower the signal. The gist of the method:
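ICAM-1 levels measured by ELISA after HUVEC cultures in the 3C system had been dosed for 24 h. Gain or loss of signal relative to DMSO was fitted in both directions.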

A short description of assay [12]: BSK_3C_Proliferation: Cell Proliferation Assessment in the BioMAP Diversity Plus: 3C Assay (AID 2283006).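 As to AC50: potency may reflect either rise or fall in cell number versus DMSO.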 To be noted: primary human endothelial cells (HUVEC). A digest of the protocol: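 Read-out is total protein by SRB absorbance at 560 nm, taken as a proxy for relative cell number. Primary human umbilical vein endothelium cultured below confluence was dosed for 48 h, TCA-fixed and SRB-stained; curves were fitted bidirectionally versus DMSO.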

The target of assay [13] is Peroxisome proliferator-activated receptor gamma (Homo sapiens) (UniProt P37231). The assay can be described thus: ATG_PPARg_TRANS: Attagene TRANS-FACTORIAL HepG2 Assay for human Peroxisome Proliferator-activated Receptor-gamma (PPARg) (AID 2283007; active = hit-call score of the fitted dose curve at least 0.9, where 1 is the maximum). The gist of the method:
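Multiplexed reporter transcription units in HepG2, 24 h dosing, reporter transcripts quantified by fluorescent RT-PCR and capillary electrophoresis. Increase over DMSO scored.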

The target of assay [14] is Nuclear receptor subfamily 1 group I member 2 (Homo sapiens) (UniProt O75469). The assay can be described thus: ATG_PXR_TRANS: Attagene TRANS-FACTORIAL HepG2 Assay for human Pregnane X Receptor (PXR) (AID 2283008; active = hit-call score of the fitted dose curve at least 0.9, where 1 is the maximum). The gist of the method: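 Fluorescence intensity of FAM-labelled, HpaI-digested reporter amplicons, separated by capillary electrophoresis, quantifies induction. HepG2 cells with PXR-Gal4 trans-reporter system were exposed 24 h; DMSO defines baseline.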
Nuclear receptor subfamily 1 group I member 2 (Homo sapiens), sequence (O75469 whole entry, looked up, the tested form may be a part): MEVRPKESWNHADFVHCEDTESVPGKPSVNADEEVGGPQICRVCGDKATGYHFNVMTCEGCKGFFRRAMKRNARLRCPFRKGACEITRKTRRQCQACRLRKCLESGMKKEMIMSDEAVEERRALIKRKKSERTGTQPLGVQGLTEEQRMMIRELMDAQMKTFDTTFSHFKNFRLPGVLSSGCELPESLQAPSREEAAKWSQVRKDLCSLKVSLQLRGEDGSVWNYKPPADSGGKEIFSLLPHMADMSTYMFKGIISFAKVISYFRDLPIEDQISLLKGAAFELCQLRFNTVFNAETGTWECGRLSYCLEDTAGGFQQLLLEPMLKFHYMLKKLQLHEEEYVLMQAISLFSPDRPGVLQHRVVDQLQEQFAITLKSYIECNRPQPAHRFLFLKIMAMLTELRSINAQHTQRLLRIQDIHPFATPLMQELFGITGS

In assay [15] the target is human RAR-related Orphan Receptor beta (RORb), RORB (gene 6096) (UniProt Q92753). The assay is described as follows: ATG_RORb_TRANS: Attagene TRANS-FACTORIAL HepG2 Assay for human RAR-related Orphan Receptor beta (RORb) (AID 2283010; active = hit-call score of the fitted dose curve at least 0.9, where 1 is the maximum). The gist of the method:
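Readout is reporter-gene mRNA induction, detected as fluorescence after RT-PCR and capillary electrophoresis, fitted for gain of signal against DMSO controls. Transiently transfected HepG2 liver cells carrying GAL4-UAS reporter constructs were treated for 24 hours.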

Assay [16] deals with human Retinoic Acid Receptor beta (RARb), RARB (gene 5915) (UniProt P10826). The assay can be described thus: ATG_RARb_TRANS: Attagene TRANS-FACTORIAL HepG2 Assay for human Retinoic Acid Receptor beta (AID 2283004; active = hit-call score of the fitted dose curve at least 0.9, where 1 is the maximum). The gist of the method: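 Readout is reporter mRNA induction: RNA reverse-transcribed, PCR-amplified, FAM-labelled, HpaI-cut and resolved by capillary electrophoresis. Transiently transfected HepG2 cells carrying exogenous NR–Gal4 chimeras were dosed for 24 h; activity fitted upward relative to DMSO.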
human Retinoic Acid Receptor beta (RARb), RARB (gene 5915), sequence (P10826 whole entry, looked up, the tested form may be a part): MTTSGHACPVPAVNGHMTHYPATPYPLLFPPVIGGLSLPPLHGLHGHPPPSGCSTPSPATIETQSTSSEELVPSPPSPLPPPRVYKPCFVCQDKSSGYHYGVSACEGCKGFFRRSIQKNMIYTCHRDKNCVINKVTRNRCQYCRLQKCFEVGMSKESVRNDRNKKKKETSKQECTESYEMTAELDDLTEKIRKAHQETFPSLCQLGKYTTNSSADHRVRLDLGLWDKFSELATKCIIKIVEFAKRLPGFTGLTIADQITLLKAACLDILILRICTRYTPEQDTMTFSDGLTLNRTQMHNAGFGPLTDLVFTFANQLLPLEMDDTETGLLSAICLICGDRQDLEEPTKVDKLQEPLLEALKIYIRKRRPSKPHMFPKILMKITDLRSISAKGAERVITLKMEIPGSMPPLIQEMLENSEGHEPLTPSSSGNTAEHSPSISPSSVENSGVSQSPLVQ

The target in assay [17] is Retinoic acid receptor alpha (Homo sapiens) (UniProt P10276). The assay is described as follows: ATG_RARa_TRANS: Attagene TRANS-FACTORIAL HepG2 Assay for human Retinoic Acid Receptor alpha (RARa) (AID 2283005; active = hit-call score of the fitted dose curve at least 0.9, where 1 is the maximum). A digest of the protocol:
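HepG2 cells transiently transfected with multiple reporter units expressing chimeric RARα-GAL4 fusion, with GAL4-UAS-driven reporters. After 24 h compound exposure, reporter mRNA induction quantified by RT-PCR and capillary electrophoresis with fluorescent labeling; gain-of-signal fitted relative to DMSO control.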

Assay [18] addresses human Retinoic Acid Receptor gamma (RARg), RARG (gene 5916) (UniProt P13631). The assay can be described thus: ATG_RARg_TRANS: Attagene TRANS-FACTORIAL HepG2 Assay for human Retinoic Acid Receptor gamma (RARg) (AID 2283009; active = hit-call score of the fitted dose curve at least 0.9, where 1 is the maximum). The gist of the method:
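Transient transfection of HepG2 with multi-reporter constructs, then 24 h chemical treatment. Total RNA isolated, reverse-transcribed, PCR-amplified, fluorescently labelled and resolved by capillary electrophoresis; activity scored as mRNA induction versus DMSO.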

Assay [19] is described as follows: BSK_3C_VCAM1: BioMAP Diversity Plus: 3C Assay for Vascular cell adhesion molecule 1 (VCAM1) Biomarker Activity (AID 2282999). The following applies: BioMAP 3C HUVEC, VCAM1 ELISA, cytokine-stimulated; actives raise or lower the signal. The gist of the method: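 Human umbilical vein endothelial cells were dosed with compound for 24 h, after which cell-surface VCAM-1 was quantified by ELISA. Bidirectional curve fitting used DMSO as negative control and activity baseline.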

Peroxisome proliferator-activated receptor gamma (Homo sapiens), sequence (P37231 whole entry, looked up): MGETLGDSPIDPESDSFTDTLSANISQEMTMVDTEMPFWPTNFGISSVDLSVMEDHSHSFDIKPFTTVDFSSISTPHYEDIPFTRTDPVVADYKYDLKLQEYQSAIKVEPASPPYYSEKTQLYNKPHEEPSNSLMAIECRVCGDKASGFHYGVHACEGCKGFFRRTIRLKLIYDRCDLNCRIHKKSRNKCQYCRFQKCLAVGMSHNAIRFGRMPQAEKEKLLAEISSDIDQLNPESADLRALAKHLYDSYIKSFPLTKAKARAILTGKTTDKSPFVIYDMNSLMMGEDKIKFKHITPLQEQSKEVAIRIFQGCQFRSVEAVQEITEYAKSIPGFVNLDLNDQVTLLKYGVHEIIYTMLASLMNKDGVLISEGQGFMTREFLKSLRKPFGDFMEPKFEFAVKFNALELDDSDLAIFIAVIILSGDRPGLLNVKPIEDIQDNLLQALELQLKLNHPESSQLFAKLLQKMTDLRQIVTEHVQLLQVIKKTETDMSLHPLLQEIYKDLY
human Retinoic Acid Receptor gamma (RARg), RARG (gene 5916), sequence (P13631 whole entry, looked up): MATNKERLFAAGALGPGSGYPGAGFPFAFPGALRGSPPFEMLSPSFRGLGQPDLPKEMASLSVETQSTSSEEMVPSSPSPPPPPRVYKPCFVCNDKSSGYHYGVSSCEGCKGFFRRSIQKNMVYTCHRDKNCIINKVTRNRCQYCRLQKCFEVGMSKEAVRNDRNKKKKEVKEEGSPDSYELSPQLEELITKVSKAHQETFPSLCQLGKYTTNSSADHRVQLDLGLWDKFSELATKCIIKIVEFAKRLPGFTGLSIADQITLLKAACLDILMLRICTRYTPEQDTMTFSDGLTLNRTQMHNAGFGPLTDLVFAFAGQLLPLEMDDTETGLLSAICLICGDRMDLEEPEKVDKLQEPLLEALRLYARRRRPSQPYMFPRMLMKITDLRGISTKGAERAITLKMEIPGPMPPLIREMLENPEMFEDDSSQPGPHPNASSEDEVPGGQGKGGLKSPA
Retinoic acid receptor alpha (Homo sapiens), sequence (P10276 whole entry, looked up, the tested form may be a part): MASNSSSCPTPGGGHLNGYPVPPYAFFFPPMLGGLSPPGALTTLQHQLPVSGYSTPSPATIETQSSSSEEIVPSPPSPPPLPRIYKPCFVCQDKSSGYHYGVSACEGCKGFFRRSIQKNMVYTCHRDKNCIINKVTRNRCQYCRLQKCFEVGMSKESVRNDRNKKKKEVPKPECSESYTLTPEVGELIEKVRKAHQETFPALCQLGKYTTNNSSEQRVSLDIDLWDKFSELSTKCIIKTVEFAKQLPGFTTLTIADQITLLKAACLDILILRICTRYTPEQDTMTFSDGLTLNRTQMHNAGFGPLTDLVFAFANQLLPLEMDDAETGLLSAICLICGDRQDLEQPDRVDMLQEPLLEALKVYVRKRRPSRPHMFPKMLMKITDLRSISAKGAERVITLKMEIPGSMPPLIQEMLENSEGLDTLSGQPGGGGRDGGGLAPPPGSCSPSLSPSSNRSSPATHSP
Myc proto-oncogene protein (Homo sapiens), sequence (P01106 whole entry, looked up): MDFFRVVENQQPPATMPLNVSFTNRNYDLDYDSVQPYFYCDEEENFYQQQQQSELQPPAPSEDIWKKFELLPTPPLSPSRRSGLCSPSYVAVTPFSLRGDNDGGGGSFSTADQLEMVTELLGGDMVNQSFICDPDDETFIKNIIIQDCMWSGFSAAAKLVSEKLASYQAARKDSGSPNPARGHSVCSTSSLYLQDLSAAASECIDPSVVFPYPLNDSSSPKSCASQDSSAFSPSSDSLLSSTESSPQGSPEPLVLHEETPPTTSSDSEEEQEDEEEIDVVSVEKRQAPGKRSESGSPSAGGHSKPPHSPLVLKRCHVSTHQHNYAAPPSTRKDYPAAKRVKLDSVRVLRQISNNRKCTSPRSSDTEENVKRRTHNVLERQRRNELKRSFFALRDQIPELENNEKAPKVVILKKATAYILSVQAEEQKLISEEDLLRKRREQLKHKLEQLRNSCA
Cellular tumor antigen p53 (Homo sapiens), sequence (P04637 whole entry, looked up): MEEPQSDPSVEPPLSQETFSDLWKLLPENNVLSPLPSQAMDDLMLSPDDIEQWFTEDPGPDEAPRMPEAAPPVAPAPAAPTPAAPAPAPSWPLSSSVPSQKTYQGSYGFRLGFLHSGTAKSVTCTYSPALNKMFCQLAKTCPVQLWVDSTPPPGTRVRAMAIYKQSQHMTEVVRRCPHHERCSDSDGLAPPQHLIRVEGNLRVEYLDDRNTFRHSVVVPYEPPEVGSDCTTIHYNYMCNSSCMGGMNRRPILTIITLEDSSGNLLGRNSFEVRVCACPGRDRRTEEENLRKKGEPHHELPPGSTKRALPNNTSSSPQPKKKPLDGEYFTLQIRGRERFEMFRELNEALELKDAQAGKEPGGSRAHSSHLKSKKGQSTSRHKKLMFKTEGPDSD
human RAR-related Orphan Receptor beta (RORb), RORB (gene 6096), sequence (Q92753 whole entry, looked up, the tested form may be a part): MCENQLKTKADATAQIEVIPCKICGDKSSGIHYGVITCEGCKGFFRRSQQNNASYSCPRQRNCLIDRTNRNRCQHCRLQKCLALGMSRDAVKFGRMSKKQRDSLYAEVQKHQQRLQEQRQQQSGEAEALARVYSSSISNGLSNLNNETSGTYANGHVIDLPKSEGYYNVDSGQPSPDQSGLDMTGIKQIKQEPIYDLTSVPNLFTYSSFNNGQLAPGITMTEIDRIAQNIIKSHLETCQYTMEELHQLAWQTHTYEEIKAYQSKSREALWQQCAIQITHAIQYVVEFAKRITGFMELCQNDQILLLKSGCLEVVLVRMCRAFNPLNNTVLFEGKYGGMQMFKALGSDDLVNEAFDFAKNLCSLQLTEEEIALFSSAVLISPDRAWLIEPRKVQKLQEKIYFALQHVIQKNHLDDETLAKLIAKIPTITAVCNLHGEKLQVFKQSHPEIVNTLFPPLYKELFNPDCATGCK

With `O=C(O)CCC(F)(F)C(F)(F)C(F)(F)C(F)(F)C(F)(F)F`, the result in assay [1], in assay [2], in assay [3], in assay [4], in assay [5] and in [6] was inactive. For the same molecule, the result in assay [7], in assay [8], in [9], in assay [10], in assay [11] and in assay [12] was inactive. For the same molecule, the molecule was called inactive in assay [13], in assay [14] and in assay [15]. The AC50 (usually the concentration at which the activity in the assay is half-maximal) in [13] was 82.5 µM (active).
Regarding `C=CC(=O)OCCN(CC)CC`, the AC50 is 27.4 µM (active) in assay [1], 144 µM (active) in assay [3], 48.9 µM (active) in assay [4] and 169 µM (active) in assay [5]. Moreover, the outcome in [2], in [9], in assay [16], in assay [17], in assay [13] and in [18] was inactive.
For `C=CC(C)(CCC=C(C)C)OC(C)=O` (stereo not drawn), the call in assay [1], in assay [2], in assay [3], in assay [4], in assay [5] and in assay [19] was inactive. The result in assay [11], in assay [13] and in [15] was inactive. Also, the AC50 in assay [6] is 27.8 µM (active); in assay [7], 31.5 µM (active); in [8], 34.2 µM (active); in [12], 34.2 µM (active); in assay [14] it was 29.5 µM (active).
Consider `CC(=O)Nc1ccc(S(N)(=O)=O)cc1`, for which the molecule was classed as inactive in assay [1], in assay [2], in assay [3], in assay [4], in assay [5] and in assay [9]. In addition, the molecule was classed as inactive in [10], in [14], in assay [18] and in assay [15].
Consider `O=C(Nc1cccc([N+](=O)[O-])c1)c1cc2ccccc2cc1O`, for which the call in assay [1], in [2], in assay [4], in assay [5], in assay [9] and in assay [10] was inactive. Besides, the result in assay [17], in assay [18] and in assay [15] was inactive. Moreover, the AC50 in assay [3] was 1.37 µM (active); in [13] it was 6.92 µM (active); in [14] it was 8.27 µM (active).
In the case of `Cn1sccc1=O`, the AC50 is 163 µM (active) in assay [1], 187 µM (active) in assay [2], 161 µM (active) in assay [3] and 171 µM (active) in [4]. Besides, the result in [9], in [16] and in assay [14] was inactive.
Turning to `NS(=O)(=O)O`, the call in assay [1], in assay [2], in [3], in [4], in assay [5] and in assay [9] was inactive. The molecule was classed as inactive in [10], in [13], in [14] and in assay [15].
Take `CCC(=O)O`: the outcome in assay [1], in assay [2], in [3], in [4], in [5] and in [10] was inactive. Besides, the call in [17], in assay [13] and in assay [14] was inactive.
Take `c1ccc2c(c1)CCC2`: the molecule was called inactive in [1], in assay [2], in assay [3], in [4] and in assay [18].
